The results in this text go back to PubChem BioAssay (NCI).

This is part of a sample that, as a whole, favours compounds with a hit. Of some 83,000 tested, about 20% had one in any assay.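 A percent growth of 40 corresponds to 60% growth inhibition; 0 means no net growth; -100 means all cells died. Active threshold: below 10.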 Calls of active or inactive are those of the source.

The assay relates to NCI-H23 lung. The experiment in a line: NCI-60 one-dose screen, 48 h (100 = growth as untreated, 0 = no growth, -100 = all killed). The note with it: 10 µM unless noted.
With `O=C(/C=C/c1ccco1)Nc1ncc(Cc2cccc(C(F)(F)F)c2)s1`, the growth was 22.4% (inactive).

With `Cc1cc(S(=O)(=O)/N=C(\N)n2nc(C)c(C)c2C)c(SCc2ccccc2)cc1Cl`, the growth was 54.6% (inactive).

Regarding `CN(c1cc2ncc(=O)[nH]c2cc1NC(N)=NCc1ccc(Cl)cc1)C1CCCCC1`, the growth was 88.1% (inactive).

For the compound `COc1cc(-c2nc3sccn3c2-c2ccnc(NCCNS(=O)(=O)c3ccccc3)n2)ccc1F`, the growth was 67.6% (inactive).

`O=C(Nc1cccc(-c2ccc(N3CCOCC3)nn2)c1)Nc1cccc(C(F)(F)F)c1`: the growth was 70.4% (inactive).

For the compound `COCCNC(=O)Nc1ccc2nc(-c3cccs3)c(-c3cccs3)nc2c1`, the growth is 90% (inactive).

On to `O=C1/C=C/[C@@H](O)[C@@H]2C[C@@H](O)C[C@H]2/C=C/CCC[C@H](CCc2ccccc2)O1`, for which the growth was 13.3% (inactive).

For `CC(=O)Oc1ccc(/C(=C(\C)c2ccc(Cl)cc2)c2ccc(OCCN3CCCCC3)cc2)cc1`, the growth was 46.9% (inactive).

Take `N#Cc1nc(-c2ccc(F)cc2)oc1S(=O)(=O)N1CCOCC1`: the growth was 70.3% (inactive).

Turning to `C#CCNC(=O)[C@H](CC)[C@H]1CC[C@H](C)[C@H]([C@@H](C)[C@H](O)[C@H](C)C(=O)[C@H](CC)C2O[C@]3(C=CC(=O)[C@]4(CC[C@@](C)([C@H]5CC[C@](O)(CC)[C@H](C)O5)O4)O3)[C@H](C)C[C@@H]2C)O1` (some centres not stated), the growth is 42.4% (inactive).

Take `COc1ccc(CNc2c3ccccc3nc3ccccc23)cc1`: the growth was 38.8% (inactive).

`Clc1cc(Cl)c(Cl)c(-c2nnc(SCc3ccncc3Br)o2)c1`: the growth is 87.7% (inactive).
